An excerpt weighted towards active compounds, which were near 0.77% of everything screened.
LmPK inh – inhibitors of Leishmania mexicana pyruvate kinase | Q27686 | purified LmPK, Kinase-Glo ATP luminescence, 1 h | Potency, µM (doses to about 57.5 µM), for inactives: at the top dose activity change, negative = inhibition, actives largely listed as inhibitors | 0.37% of 290,000 active | AID 1721; active = well fitted curve in the direction sought with a large enough effect; inconclusive = small, poorly fitted or top-dose-only effect, or another doubt; inactive = no such curve, though single readings can be large; an effect the other way counts as inactive or inconclusive; note: potency is the fitted concentration of half-maximal effect; % is set by controls: 0 for no effect and ±100 for the full control effect
Target sequence (Q27686 whole entry, looked up): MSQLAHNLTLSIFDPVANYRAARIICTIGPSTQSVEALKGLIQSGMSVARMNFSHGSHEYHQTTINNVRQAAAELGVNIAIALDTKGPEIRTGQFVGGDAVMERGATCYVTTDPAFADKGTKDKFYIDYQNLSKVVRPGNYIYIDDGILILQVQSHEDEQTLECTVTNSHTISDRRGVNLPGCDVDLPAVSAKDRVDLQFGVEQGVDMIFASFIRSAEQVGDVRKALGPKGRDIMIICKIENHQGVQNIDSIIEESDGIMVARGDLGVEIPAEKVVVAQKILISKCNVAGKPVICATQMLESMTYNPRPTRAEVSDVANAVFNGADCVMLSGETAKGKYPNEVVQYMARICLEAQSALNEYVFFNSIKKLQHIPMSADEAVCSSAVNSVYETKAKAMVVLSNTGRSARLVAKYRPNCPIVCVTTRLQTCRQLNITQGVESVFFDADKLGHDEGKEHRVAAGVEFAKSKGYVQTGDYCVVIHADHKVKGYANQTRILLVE
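qHTS format; LmPK 0.1 nM; substrates PEP 0.5 mM and ADP 0.1 mM. One-hour room-temperature incubation, then coupled luciferase luminescence; 0.5 nM enzyme wells mark activation.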
RE007 growth inh – less growth of the S. pombe RE007 Vpr strain. S. pombe RE007 Vpr strain, BacTiter-Glo ATP luminescence, 24 h. 0.21% of 360,000 active. Potency, µM (series often up to 92.2 µM), inactives show at the highest dose activity change, negative = less growth, hits mostly inhibitors. AID 651644; active = well fitted falling curve with a large enough effect; inconclusive = small, poorly fitted or top-dose-only effect; inactive = no such curve, though single readings can be large or run the other way; note: potency is the fitted concentration of half-maximal effect; % is set by controls: 0 for no effect and ±100 for the full control effect; nearly all actives have a fitted effect of over 50% in size
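Fission yeast RE007 carrying one integrated HIV-1 vpr copy, seeded at OD 0.01 in PMG+AL medium with 23 nL pinned compound. Grown 24 h at 30 degrees; viability read by BacTiter-Glo luminescence after 5 min.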
TbPYK inhibitor – inhibitors of Trypanosoma brucei pyruvate kinase; Q57TT1; TbPYK enzyme, Kinase-Glo Plus ATP luminescence, 45 min; Potency, µM (doses to about 76.8 µM), for the others: at the highest dose activity, negative = inhibition, hits mostly inhibitors; 0.12% of 410,000 active; active = well fitted curve in the direction sought with a large enough effect; inconclusive = small, poorly fitted or top-dose-only effect, or another doubt; inactive = no such curve, though single readings can be large; an effect the other way counts as inactive or inconclusive; note: potency is the fitted concentration of half-maximal effect; % is set by controls: 0 for no effect and ±100 for the full control effect; nearly all actives have a fitted effect of over 50% in size
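Glycolytic pyruvate kinase of T. brucei was incubated with substrate, test compound and 130 uM ADP for 45 minutes at room temperature. Luminescent Kinase-Glo Plus signal was measured after 10 minutes.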
NS1 function inh – blocks influenza NS1 protein function; Potency, µM (highest dose often 46.1 µM), for inactives: top-dose activity, positive = more growth; 0.4% of 270,000 active; AID 2326; note: potency is the fitted concentration of half-maximal effect; actives are rising curves; nearly all actives have a fitted effect of over 50% in size
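Recovery from NS1-induced slow growth read by OD600 in budding yeast switched to galactose assay medium (pH 6.0, -URA) at 1:100 dilution. Compound 23 nl per well; the matching strain lacking NS1 serves as control.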
NS1 inh valid – validation of influenza NS1 protein function inhibitors. shares compounds with NS1 function inh. influenza NS1 function cell assay, 15-point titration. activity change, negative = inhibition, % at 32.9 µM. 1,400 tested, under 10 active. AID 492980; note: 0% is about no effect
Numbers without * were called inactive; ? = inconclusive; · = no result shown; [ ] = dose if it differs, or a comment. Unless noted, calls come from the whole dose curve.

SMILES	LmPK inh	RE007 growth inh	TbPYK inhibitor	NS1 function inh	NS1 inh valid
CCOC(=O)C1=C(CSc2nc3c(cc2C#N)CN(C)CC3)OC(N)=C(C#N)C1c1ccc(F)cc1 (stereo unspecified)	6%	-12%	-10%	10µM*	29
CCN(CC)C(=O)CSc1nc2ccccc2c(=O)n1-c1ccccc1OC	4%	-1%	-12%	35µM*	-6
CCOc1ccc2[nH]c(=O)c(CN(Cc3ccco3)Cc3nnnn3Cc3ccccc3)cc2c1	-1%	11%	3%	-22%	·
COc1ccc(-c2cn[nH]c2-c2ccc(OCc3ccc([N+](=O)[O-])cc3)cc2O)cc1OC	7%	19%	2%	?	-14
O=S(=O)(Nc1cccc(-c2cn3cccnc3n2)c1)c1ccc(-c2ccccc2)cc1	1%	0%	-10%	11µM*	24
CCc1ccc(/C=C/C(=O)C2C(=O)c3ccccc3C2=O)cc1	-4%	-26%	-16%	20%	·
CN1C(CSCC(F)(F)F)Nc2cc(Cl)c(S(N)(=O)=O)cc2S1(=O)=O (stereo unspecified)	·	·	1%	·	·
Cc1ccc(NC(=O)COC(=O)c2ccc3c(c2)OCO3)cc1S(=O)(=O)N1CCCCC1	2%	1%	-8%	10µM*	6
COc1ccc(NS(=O)(=O)c2cc(NC(=O)CCNC(C)=O)ccc2N2CCCCC2)cc1	·	-24%	-2%	·	·
Cc1cc2cc(CNS(=O)(=O)c3ccc4ccccc4c3)ccc2n1C	-1%	-3%	-2%	10µM*	-22
O=C1c2ccccc2C(=O)N1c1nc2nccc(-c3ccccc3)n2n1	3%	10%	0%	?	8
Cc1ccc(C(=O)c2ccc(C)cc2)cc1	0%	-4%	3%	·	·
Cc1cc(C)nc(Nc2n[nH]c(COc3ccc4ccccc4c3)n2)n1	3%	0%	-7%	2µM*	15
COc1ccc(-c2nn(-c3ccccc3)cc2/C=C2/SC(=S)N(CCC(=O)O)C2=O)c(C)c1	0%	1%	-17%	11µM*	?
CCCCNC(=O)CS(=O)Cc1nc(-c2cccs2)oc1C (stereo unspecified)	-1%	-7%	-12%	11µM*	5
Cc1ccc(-c2nc(C)c(CCNS(=O)(=O)c3ccccc3F)s2)cc1	·	·	-1%	·	·
COc1ccc(C2NC(C(=O)O)Cc3c2[nH]c2ccccc32)cc1OC (stereo unspecified)	-7%	-6%	-6%	?	8
O=C(Cc1ccc(Cl)cc1)Nc1ccc(S(=O)(=O)N2CCOCC2)cc1	4%	6%	2%	-4%	·
Cc1cc(C=c2sc3nc4ccccc4n3c2=O)c(C)n1-c1ccccc1	·	·	0%	·	·
COc1ccc(CNC(=O)Nc2cccc(Cl)c2)cc1	0%	-11%	6%	1%	·
COc1ccccc1NC(=O)CSc1nc(O)cc(=O)n1-c1ccccc1OC	-6%	18%	0%	10µM*	39
CC(OC(=O)CCCCCN=C1NS(=O)(=O)c2ccccc21)C(=O)Nc1cc(Cl)cc(Cl)c1 (stereo unspecified)	1%	8%	-2%	13µM*	6
Cc1nn(-c2ccccc2)c2[nH]c(=O)c(CNc3ccc4c(c3)OCCO4)cc12	4%	-19%	3%	-6%	·
O=C(NNc1ccccc1[N+](=O)[O-])Nc1ccc(Cl)c(Cl)c1	-1%	11%	2%	-47%	·
CC(C)(C)C1CCc2nc(NC(=O)c3cccc(Cl)c3)sc2C1 (stereo unspecified)	·	·	-1%	·	·
COC(=O)c1ccc(C2C(C(=O)Nc3ccc(C)cc3C)=C(C)Nc3ncnn32)cc1 (stereo unspecified)	1%	15%	-4%	22µM*	1
C[C@H](NC(=O)c1nc[nH]c1C(=O)N[C@@H](CCCCNC(=O)OC(C)(C)C)C(=O)OC(C)(C)C)C(=O)OCc1ccccc1	0%	-2%	-4%	10µM*	-33
